Measurements from PubChem BioAssay AID504862 (Sanford-Burnham Center for Chemical Genomics, 2011).
The list shows a part of the results. A number with no mark means an inactive call.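 How the source made its calls: active means average inhibition reaching 50% or more with the compound at 20 µM; inactive means the rest.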

Tested on: diaphorase (Clostridium kluyveri)
Assay: C. kluyveri diaphorase inhibition, resazurin coupling – biochemical, fluorescence intensity, 10 µM NADPH, counter-screen for P. falciparum G6PD inhibitor project, confirmation (AID 504862);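 further: resorufin red fluorescence formed as diaphorase reduces resazurin using NADPH; 0% = DMSO with enzyme and 100% = DMSO without enzyme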
Conditions: diaphorase-coupled resazurin reduction, NADPH 10 uM, at 20 µM, hits give high values

## O=C1NC(=O)N(c2ccccc2)C(=O)/C1=C/c1ccc([N+](=O)[O-])s1
  inhibition: 47.3%
